An excerpt weighted towards active compounds, which were near 3% of everything screened.
HIF-2a block: HIF-2a reporter inhibitors, primary screen, luminescence, 786-0 RCC cells; 786-0 RCC cells HIF-2a reporter, luciferase luminescence, overnight; inhibition, % at 18.8 µM; 360,000 compounds, 0.72% hits;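 active = inhibition of the luminescence signal of 40% or more relative to plate controls, in a single-dose primary screen at 18.75 µM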
KKLEB cytotox: cytotoxicity in KKLEB CF airway cells, primary screen, cytotoxicity control for CF NF-kB inhibitor project, cell-based, uHTS, fluorescence assay plates | KKLEB CF airway cells viability, ATPlite luminescence, overnight; stronger effect = lower value; cells stimulated with P. aeruginosa culture filtrate | activity change (cytotoxicity), % at 5 µM | 360,000 compounds, 0.36% hits | AID 602141, 2011;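 active = corrected activity change at or below -50% at 5 µM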
EBV LMP1 NFkB: EBV LMP1-driven NF-kappaB luciferase reporter inhibitors, primary screen, cell-based, luminescence, single point; 350,000 compounds, 0.69% hits; AID 504558, 2011; LMP1-induced NF-kappaB luciferase reporter cells; inhibition, % at 12.5 µM; in the data active = inhibition above about 41%; inconclusive = no clear call, values can overlap the other calls;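 also: 0% = neutral control wells and 100% = reference inhibitor control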
CF NFkB inh: inhibitors of PAF-induced NF-kB signaling, primary screen, cell-based, GFP fluorescence, uHTS; inhibition, % at 5 µM; KKLEB NF-kB-GFP reporter, GFP fluorescence overnight; 360,000 compounds, 0.86% hits;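 active = at least 50% inhibition at 5 µM, scaled per plate between neutral and stimulator controls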;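 also: PAF is a Pseudomonas aeruginosa culture filtrate used as stimulus; plate controls were PAF-stimulated DMSO wells for no effect and unstimulated DMSO wells for full effect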
TRPM1 prom inh: inhibitors of MITF-dependent TRPM1 promoter reporter, primary screen, cell-based, SK-MEL-5, single point, luciferase; SK-MEL-5 TRPM1 promoter luciferase, 24 h; inhibition, % at 12.5 µM; 330,000 compounds, 0.83% hits; AID 488899, 2010;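 active = mean inhibition across replicates of 60% or more, whatever share of single replicates reaches that level; inconclusive = some that reach 60%, reason not given; inactive = mean inhibition across replicates below 60%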
Peg3 promoter: Peg3 promoter-driven luciferase inhibitors, primary screen, cell-based, HeLa, luciferase luminescence; inhibition, % at 20 µM; AID 588405, 2011; 360,000 compounds, 1.7% hits; HeLa PEG-Prom luciferase reporter, overnight;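 active = inhibition of at least 50% at 20 µM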
An asterisk follows results filed as active; u = inconclusive; x = not tested or not shown; ! = a repeat was not active.

SMILES	HIF-2a block	KKLEB cytotox	EBV LMP1 NFkB	CF NFkB inh	TRPM1 prom inh	Peg3 promoter
O=[N+]([O-])/C=C/c1c(OCc2ccccc2)ccc2ccccc12	95*	-54*	-20	61*	98*	101*
O=c1c2ccccc2nnn1-c1ccccc1[N+](=O)[O-]	-16	-4	-8	16	x	-1
CCCC1CC(=O)NC1(C(=O)OCC)C(=O)OCC (stereo not drawn)	2	8	2	6	-6	1
CCCc1cc(C(=O)Nc2cccc(-c3nn[nH]n3)c2)sc1C	-10	9	6	-3	x	-3
C=C(C)COc1ccc2c(c1)CCC1C2CCC2(C)C(=O)C(=NO)CC12 (stereo not drawn)	14	-42	-34	64*	4	71*
C[C@H]1COC2=C1C(=O)C(=O)c1c2ccc2c1CCCC2(C)C	-50	-3	-20	57*	84*	48
CS(=O)(=O)c1ccc(Sc2nc3ccccc3s2)c([N+](=O)[O-])c1	4	-45	56*	54*	39	41
Cc1cc2[nH]c3ccccc3c2c(C)n1	14	1	5	-48	18	33
O=S(=O)(CS(=O)(=O)c1ccccc1)c1ccccc1	10	3	-16	-9	-4	16
CC1CCN(CCC(=O)NN)CC1	20	-16	2	27	-2	2
Cc1occc(=O)c1O	-1	-88*	3	-17	1	-5
COC(=O)CS(=O)(=O)c1nnc([C@H](Cc2ccccc2)NC(=O)OC(C)(C)C)o1	45*	-12	3	66*	79*	104*
OC(c1ccc(F)cc1)c1ncc(-c2ccc3ccccc3c2)[nH]1 (stereo not drawn)	-242	-3	x	-24	x	-242
CC1CCc2nc(N)c(C#N)c(-c3cccnc3)c2C1 (stereo not drawn)	13	-5	59*	69*	4	31
COc1cc(CNC(=O)Nc2cccn3nc(COCCO)nc23)cc(OC)c1OC	4	-8	x	-24	x	-4
CC#CCN1c2ccccc2[C@]23C[C@@H](C(=O)OC)N(C(=O)C4CCC4)C2=NC(C(=O)OC)=C(C(=O)OC)[C@H]13	15	-6	2	27	-9	75*
C#CCOCCOCCOCCNc1nc(N2CCN(C(=O)CCCCCCCCCCNC(=O)[C@H](CCCCN)n3cc(CCO)nn3)CC2)nc(N2CCN(C(=O)CCCCCCCCCCNC(=O)[C@H](CCCN=C(N)N)n3cc(C[C@@H](C)CC)nn3)CC2)n1	20	9	-3	-12	77*	13
Cc1ccccc1NC(=O)c1cccc(C(=O)Nc2ccccc2C)n1	20	-11	21	-31	1	8
C[N+](C)(C)CCN1CCc2ccccc21	3	x	x	x	x	x
CC1(C(=O)Nc2ccc(Cl)c(C(F)(F)F)c2)Cc2c(-c3ccc4c(c3)OCO4)ccnc2O1 (stereo not drawn)	20	-12	x	1	x	13
COc1ccc(NC(=O)C2Cc3c(-c4cccc(C(N)=O)c4)ccnc3O2)cc1 (stereo not drawn)	-8	-3	x	8	x	2
CN(C)c1ccc(-c2ccnc3c2CC(C)(C(=O)NCc2ccc(F)c(F)c2)O3)cc1 (stereo not drawn)	2	-13	x	9	x	27
C[C@]12CC[C@@H]3c4ccc(OS(=O)(=O)O)cc4CC[C@H]3[C@@H]1CCC2=O	-1	3	66*!	-10	-1	-5
c1ccc(-c2ncnc3ccccc23)cc1	13	-4	-4	18	-6	-14
CCC1NC(=O)c2cc3ccccc3cc2-n2c1nc1cc(OC)c(OC)cc1c2=O (stereo not drawn)	-1	-8	-13	9	x	21
SMILES	HIF-2a block	KKLEB cytotox	EBV LMP1 NFkB	CF NFkB inh	TRPM1 prom inh	Peg3 promoter
N#CC1(C#N)CC(C=O)=C(N)C1(C#N)CC(=O)C12CC3CC(CC(C3)C1)C2 (stereo not drawn)	27	-55*	20	82*	30	49
O=C(CCN1C(=O)/C(=C/c2cccs2)SC1=S)Nc1ccccc1O	-12	-1	-2	-9	10	-2
COc1cc(-c2coc3c(C(=O)NCc4ccc(OC)c(OC)c4)cccc23)ccc1O	-160	-32	x	4	x	51*
Cc1ccc(-c2onc(C)c2C)cc1S(=O)(=O)N1CCOc2ccccc21	14	-6	18	-4	11	52*
COc1cccc(CC(=O)n2nc(N)c3cc4ccc(OC)cc4nc32)c1	-40	-2	-21	-36	-31	40
COC(=O)[C@@]1(Cc2ccccc2)[C@@H]2C(=CC(=O)[C@H]2CC(=O)C(=O)N(C)C)CN1C(=O)c1ccccc1	68*	14	16	14	47	9
Cc1n[nH]c2c([N+](=O)[O-])c(=O)[nH]c(=O)n12	8	-27	-8	7	-9	4
Cc1ccc2ncccc2c1	11	-9	-8	10	0	-3
Cc1ccc(F)cc1-c1cc(C(=O)NCc2cc(C(F)(F)F)cc(C(F)(F)F)c2)[nH]n1	4	2	x	16	x	13
Cc1sc2nc(SCC(=O)OC(C)C)n(C)c(=O)c2c1C	-1	-4	47*	-10	6	-12
C[C@@H]1CN([C@H](C)CO)C(=O)c2cc(Br)cnc2O[C@H]1CN(C)C	7	1	-1	10	x	-10
O=[N+]([O-])c1ccc(-[n+]2nc(-c3ccccc3)nn2-c2ccccc2)cc1	15	-53*	1	42	7	42
CC[N+](C)(CC)CCC(c1ccccc1)C1CCCCC1 (stereo not drawn)	20	3	-3	-9	-2	14
O=[N+]([O-])c1cnc(Sc2ccncn2)c([N+](=O)[O-])c1	5	-2	26	-8	x	113*
O=C(N/N=C(\c1ccccc1)c1ccccn1)c1ccccc1Cl	11	-11	24	15	59	54*
COc1cccc(C(O)c2ncc(-c3cccc(C(F)(F)F)c3)[nH]2)c1 (stereo not drawn)	10	-10	x	5	x	27
Cc1cc(C(=O)CCl)c(C)n1-c1c(C)n(C)n(-c2ccccc2)c1=O	18	6	14	39	48	60*
CCOC(=O)C1=C(COC(=O)CCOc2ccc(OC)cc2)NC(=O)NC1C (stereo not drawn)	1	-2	-2	4	0	5

Assay outcomes: PubChem, several laboratories
